Screens deposited in PubChem BioAssay by several laboratories.
Sampled rows, rich in hits. Any-hit rate of the full collection: about 3.2%.
AHR activator: AHR activators, primary screen, cell-based, luminescence, luciferase reporter, human | Aryl hydrocarbon receptor (Homo sapiens), P35869 | activation, % at 5 µM | hit rate 2.5% among 320,000 | AHR-responsive luciferase reporter cells; in the data active means activation above about 47%;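 further: 0% = vehicle wells and 100% = reference agonist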
Target sequence (P35869 whole entry, looked up): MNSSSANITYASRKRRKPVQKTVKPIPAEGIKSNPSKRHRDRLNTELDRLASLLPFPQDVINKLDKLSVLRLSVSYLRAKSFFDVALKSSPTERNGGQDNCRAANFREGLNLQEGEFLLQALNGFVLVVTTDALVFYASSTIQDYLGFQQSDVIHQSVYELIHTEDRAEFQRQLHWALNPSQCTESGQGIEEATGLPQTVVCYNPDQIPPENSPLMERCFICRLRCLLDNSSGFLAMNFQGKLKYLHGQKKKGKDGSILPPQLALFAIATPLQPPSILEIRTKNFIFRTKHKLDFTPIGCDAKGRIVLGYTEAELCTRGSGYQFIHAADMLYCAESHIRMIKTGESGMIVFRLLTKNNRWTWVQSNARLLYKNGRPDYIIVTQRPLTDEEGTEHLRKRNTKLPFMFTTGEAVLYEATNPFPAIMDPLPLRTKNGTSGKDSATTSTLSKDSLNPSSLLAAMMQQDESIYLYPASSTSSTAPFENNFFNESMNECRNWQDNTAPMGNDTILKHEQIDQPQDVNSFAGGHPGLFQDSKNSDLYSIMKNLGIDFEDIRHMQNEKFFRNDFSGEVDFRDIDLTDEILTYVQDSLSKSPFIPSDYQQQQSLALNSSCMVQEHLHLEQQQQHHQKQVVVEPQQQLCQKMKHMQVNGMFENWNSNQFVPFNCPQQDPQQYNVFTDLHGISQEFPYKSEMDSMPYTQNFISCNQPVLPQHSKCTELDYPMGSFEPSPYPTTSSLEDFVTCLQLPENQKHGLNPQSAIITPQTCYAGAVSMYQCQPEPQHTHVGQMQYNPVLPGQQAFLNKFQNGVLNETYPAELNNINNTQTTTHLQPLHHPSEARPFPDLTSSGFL
A3G deaminase: APOBEC3G DNA deaminase inhibitors, primary screen, biochemical, fluorescence, single-stranded DNA substrate, uHTS | DNA dC->dU-editing enzyme APOBEC-3G (Homo sapiens), Q9HC16 | recombinant A3G, ssDNA deamination FAM/TAMRA fluorescence | inhibition, % at 20 µM | hit rate 0.28% among 330,000 | AID 493012, 2011;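 active means inhibition of at least 40% at 20 µM, with no more than 30% in the related APOBEC3A deaminase screen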;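 further: plate controls were DMSO wells with A3G for no effect and wells lacking A3G enzyme for full effect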
NTR1 agonist: agonists of human NTR1, primary screen, imaging, U2OS cells, beta-arrestin-GFP, high content. AID 493036, 2011. hit rate 0.17% among 330,000. NTR1-U2OS beta-arrestin-GFP spot imaging, agonist mode. Neurotensin receptor type 1 (Homo sapiens), P30989. activation, % at 20 µM;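 active means activation at or above 40% of the spot to cytoplasm intensity ratio, with at least 20 cells analyzed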;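 further: 0% = DMSO without peptide and 100% = 100 nM NTR1 peptide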
A3A deaminase: APOBEC3A ssDNA deaminase inhibitors, primary screen, selectivity assay for APOBEC3G inhibitor project, biochemical, FAM/TAMRA oligo cleavage fluorescence. recombinant A3A, FAM/TAMRA ssDNA deamination fluorescence. inhibition, % at 20 µM. hit rate 0.41% among 330,000;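 active means at least 40% inhibition at 20 µM here, with at most 30% in a related deaminase screen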;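 further: plate controls were A3A with DMSO for no effect and wells lacking A3A enzyme for full effect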
An asterisk follows results filed as active; x = not tested or not shown.

SMILES | AHR activator | A3G deaminase | NTR1 agonist | A3A deaminase
COC(=O)c1c(-c2ccc(OC)cc2)oc2ccccc12 | 4 | -7 | -4 | -5
Cc1cn2c(=O)c(C(=O)N3CCN(c4ccccc4)CC3)cnc2s1 | 2 | 2 | 1 | 0
O=C(Nc1nc(-c2ccc(Cl)s2)cs1)c1cccs1 | 71* | -9 | 9 | -6
CCc1ccc(OCC(=O)Nc2ccc(N3CCN(S(C)(=O)=O)CC3)cc2)cc1 | 0 | -1 | 1 | 1
O=C1N/C(=C\c2ccsc2)C(=O)N1Cc1ccc(F)cc1 | -2 | -6 | 0 | 0
O=C(N/N=C/c1ccc(O)cc1)c1cc(-c2ccc3c(c2)OCO3)n[nH]1 | 76* | -10 | -2 | -3
CC(C)(C)OC(=O)[C@H](Cc1ccccc1)NC(=O)c1nc[nH]c1C(=O)NCCCCCN | 1 | -10 | 16 | -2
C(=N\Nc1nc(Nc2ccccc2)nc(Nc2ccccc2)n1)/c1cccnc1 | 142* | -2 | 7 | -3
Cc1ccc(C#N)c(SCCN2CCCCC2)n1 | x | -10 | 0 | -5
Clc1ccc2c(NCc3ccccn3)ncnc2c1 | 59* | -1 | 2 | 0
Cn1c(=N)n(CC(=O)c2ccccc2)c2ccccc21 | 40 | -7 | 1 | 0
CCCCNC(=O)c1ccccc1NC(=O)c1ccc2c(c1)OCO2 | 58* | -6 | -1 | -2
O=C(N/N=C/c1cn(Cc2ccccc2)c2ccccc12)c1ccncc1 | 24 | -4 | 4 | -1
Cc1cccc(-c2n[nH]c(=S)n2/N=C/C=C/c2ccco2)c1 | 6 | 54 | 0 | 52
COc1ccccc1/C=C/C(=O)NC(=S)NCC1CCCO1 (stereo not drawn) | 69* | -13 | 3 | -1
O=C(CSc1ccsc1[N+](=O)[O-])NCCc1ccc(Cl)cc1 | 9 | 1 | 0 | 1
CCCC(=O)Nc1nc2c(OC)ccc(OC)c2s1 | 68* | 3 | 2 | 1
Clc1ccc2c(NCc3cccs3)ncnc2c1 | 22 | -6 | 1 | -2
Cc1cc(C)nc(NC(=O)c2ccc(C)c(C)c2)n1 | 13 | 6 | 0 | -3
CCOc1ccc(OCC)c(NC(=O)CN(c2ccc(C)cc2)S(=O)(=O)c2c(C)noc2C)c1 | 62* | -2 | -2 | -2
CCCCn1c(N)c(N(CCC(C)C)C(=O)C2CC(=O)N(c3ccc4c(c3)OCCO4)C2)c(=O)[nH]c1=O (stereo not drawn) | -1 | -2 | 0 | 12
CCc1ccc(Nc2n[n+](-c3ccccc3)c(-c3ccc(OCc4ccccc4)cc3)s2)cc1 | 20 | -1 | 10 | 20
COc1ccc(-c2cc3cc(F)ccc3cn2)cc1 | 51* | -5 | 4 | -1
Cc1cc(C)cc(NC(=O)c2sc3nc(C)cc(C)c3c2N)c1 | -11 | -6 | 3 | -3
O=C1Cc2ccccc2C(=O)N1OCc1ccc(Cl)cc1 | 66* | -2 | 0 | -5
SMILES | AHR activator | A3G deaminase | NTR1 agonist | A3A deaminase
CCN(CC)C(=O)c1[nH]cnc1C(=O)Nc1cccc(C)c1 | 54* | -10 | 1 | -7
CCN(CC)C(=O)COc1ccc2oc(-c3ccco3)cc(=O)c2c1 | 6 | 6 | 1 | 15
Cc1c(NC(=O)COC(=O)c2ccc(Br)o2)c(=O)n(-c2ccccc2)n1C | 0 | 3 | -1 | 6
COc1ccc(NC(=O)C23CC4CC(C2)CC(n2cnc(Br)n2)(C4)C3)cc1Cl | 51* | -5 | 0 | -2
Cc1ncsc1CCC(=O)N1CCCC(C(=O)c2ccc3c(c2)OCO3)C1 (stereo not drawn) | 0 | -7 | -2 | -4
O=C(N/N=C/c1sc(N2CCCCC2)nc1-c1cccs1)C1CC1 | 68* | 0 | 1 | 3
O=C(CSc1nc2cc(Cl)ccc2o1)NC1CC1 | -2 | -5 | 1 | -1
CCN(CC)CCNC1=NCCn2c1cc1cc(OC)ccc12 | 58* | -4 | -1 | 2
O=C(C1=C[C@@H]2[C@H]3C(=O)N(c4ccc(Cl)cc4)C(=O)[C@H]3[C@@H](C(=O)c3ccc(Cl)cc3)N2C=C1)c1ccccc1 | 50* | -7 | 0 | -3
Cc1ccc(CS/C(Nc2ccccc2C)=C(\C#N)C(N)=O)c(C)c1 | 9 | -3 | 36 | -1
O=C(NC1CC1)C1=C[C@@H](c2c[nH]c3ccccc23)C[C@@H](OCCCCO)O1 | 65* | -3 | -2 | 1
COc1cccc2[nH]c3c(N4CCc5ccccc5C4)ncnc3c12 | 30 | -8 | 17 | 3
CS(=O)(=O)c1ccc(C(=O)OCC(=O)NC23CC4CC(CC(C4)C2)C3)cc1[N+](=O)[O-] | -2 | -2 | 68* | 1
Cn1cnc2cc(NCc3cccs3)ccc21 | 50* | -1 | 0 | 5
O=C(Nc1ccc(Cl)c(Cl)c1)c1csc(-c2ccccc2)n1 | 74* | -1 | 7 | -1
Cc1ccnc(NC(=S)NC(=O)/C=C/c2ccc(Cl)cc2)c1 | 5 | -6 | 0 | -3
O=C(Nc1ccccc1)N1CCN(S(=O)(=O)c2ccccc2)CC1 | 2 | -5 | 0 | -3
CCCc1cc(-c2[nH]ncc2-c2ccc3c(c2)OCCCO3)c(O)cc1O | 43 | -5 | 44* | -2
Cc1cc(OCC(=O)Nc2cccnc2)c2c(C)cc(=O)oc2c1 | 64* | 5 | 1 | 5
CSc1ccc(C#N)cc1NC(=O)c1ccccc1 | 15 | -8 | 0 | -1
CCOc1ccc(C2C(C#N)=C(N)N3C(=C2C#N)Sc2ccccc23)cc1 (stereo not drawn) | 11 | -6 | 6 | 0
O=C(NCCNc1ccc([N+](=O)[O-])cc1C(F)(F)F)c1ccccc1F | 59* | -6 | 2 | -3
CCC(=O)Nc1nc2c(OC)ccc(OC)c2s1 | 68* | -2 | -1 | -2
Cc1ccc2c(c1)C(=NC1CCCCC1)c1cc3ccccc3nc1-2 | 18 | x | x | x
C=CCn1c(Oc2ccc(C=O)cc2OCC)nc2c1c(=O)n(C)c(=O)n2C | 0 | -6 | 1 | -3
SMILES | AHR activator | A3G deaminase | NTR1 agonist | A3A deaminase
Clc1ccc2oc(-c3ccccn3)nc2c1 | 61* | -2 | 4 | 2
CC(/C=N\Nc1nnc2c(n1)[nH]c1c(C)cccc12)=C\c1ccco1 | 57* | -1 | 2 | 1
Cc1cc2n(n1)SC(Nc1cccc3ccccc13)N2 (stereo not drawn) | 53* | -13 | 10 | -4
Cn1c(O)c(/C=N/Nc2ccccc2)c(=O)n(C)c1=O | 58* | 20 | 1 | -1
COc1ccc2[nH]c3c(NCc4ccco4)ncnc3c2c1 | 71* | 2 | 0 | 6
Clc1ccc(-c2nc(-c3ccccn3)no2)cc1Cl | 72* | -5 | 2 | -3
COc1ccccc1NC(=O)N1CCC(NC(=O)C2CCCCC2)CC1 | -2 | -6 | -3 | -1
